# Screening results (PubChem BioAssay)
# Shown are actives, neighbours in structure and some others; about 19% of the full set was active somewhere.
# TDP1 block: inhibitors of human tyrosyl-DNA phosphodiesterase TDP1. actives 0.28% (n = 350,000). Q9NUW8. recombinant TDP1, AlphaScreen DNA substrate cleavage. Potency, µM (series often up to 130 µM), for the others: at the highest dose activity change, negative = inhibition, most hits filed as inhibitors. AID 485290; further: potency means the concentration at half of the fitted maximal effect; nearly all actives have a fitted effect of over 40% in size
# Target sequence (Q9NUW8 whole entry, looked up): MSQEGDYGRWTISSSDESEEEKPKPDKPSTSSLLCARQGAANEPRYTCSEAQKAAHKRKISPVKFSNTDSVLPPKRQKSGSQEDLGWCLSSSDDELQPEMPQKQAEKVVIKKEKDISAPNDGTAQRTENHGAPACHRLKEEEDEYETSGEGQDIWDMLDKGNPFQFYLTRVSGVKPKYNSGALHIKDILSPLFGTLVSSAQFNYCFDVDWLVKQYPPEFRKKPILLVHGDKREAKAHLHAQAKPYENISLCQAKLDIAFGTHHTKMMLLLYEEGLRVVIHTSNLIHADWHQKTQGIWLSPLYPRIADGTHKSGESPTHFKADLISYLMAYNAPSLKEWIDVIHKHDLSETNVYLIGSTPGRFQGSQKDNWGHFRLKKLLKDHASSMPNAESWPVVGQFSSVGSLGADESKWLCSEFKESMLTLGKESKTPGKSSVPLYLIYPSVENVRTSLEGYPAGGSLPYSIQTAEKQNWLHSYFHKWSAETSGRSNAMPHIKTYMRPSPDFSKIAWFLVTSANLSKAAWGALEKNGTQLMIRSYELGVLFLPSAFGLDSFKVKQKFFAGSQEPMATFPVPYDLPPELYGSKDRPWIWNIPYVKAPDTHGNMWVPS
#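 AlphaScreen read-out: signal falls as enzyme removes the 3' tyrosine-FITC from a 5'-biotinylated DNA oligo (15 nM, 5 min, RT). Enzyme was E. coli-made recombinant Tdp1 at 1 nM, exposed to compound for 15 min beforehand; beads 10 ug/ml, 10 min.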
# Giardia killer: Giardia lamblia killing; Giardia lamblia trophozoite viability; activity change, % at 7.66 µM, hits read low; actives 0.15% (n = 340,000); in the data active means activity change below about -80%; inconclusive means between about -30% and that limit;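 further: parasites exposed to compound for two days anaerobically before the ATP read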
#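 Luminescent ATP signal served as the viability read-out, measured 15-30 min after adding ATP detection reagent to trophozoites that had been incubated with compounds for 48 hrs at 37 deg C anaerobically at 100 cells/well.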
# DT40 TDP1 CPT: growth inhibition of DT40 Tdp1-/-;hTDP1 cells with camptothecin (screen for TDP1 inhibitors) | AID 686979 | actives 12% (n = 420,000) | chicken DT40 Tdp1-/-;hTDP1 cells + 20 nM CPT, ATP luminescence, 48 h | Potency, µM (series often up to 46.2 µM), for the others: top-dose activity change, negative = growth inhibition, usual class: inhibitors; further: potency means the concentration at half of the fitted maximal effect; nearly all actives have a fitted effect of over 55% in size
#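 Chicken DT40 Tdp1-/- cells stably complemented with human TDP1 were seeded at 400 cells/well in medium containing 20 nM camptothecin, exposed to pin-transferred compounds, and grown at 37 °C for at least 48 hr. Viability was read as ATP luminescence.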
# IL1B secr inh: inhibitors of inflammasome signaling (IL-1 beta secretion); actives 4.7% (n = 360,000); AID 743279; THP-1 LPS/ATP IL-1B secretion, AlphaLISA, 16 h; hits give low values; activity change, % at 57.5 µM; in the data active means activity change below about -50%; inconclusive means mostly about -30% to -49%
#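 THP-1 cells pretreated 1 hr with compounds (up to 57.5 uM final), then stimulated with LPS (250 ng/mL final) plus ATP (1.25 mM final); secreted IL-1B measured by AlphaLISA after 16 hr, decreased signal indicating inhibition.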
# TDP1 cell noCPT: qHTS for Inhibitors of human tyrosyl-DNA phosphodiesterase 1 (TDP1): qHTS in cells in absence of CPT. Potency, µM (highest dose often 46.2 µM), without a hit: at the top dose activity change, negative = growth inhibition, most hits filed as inhibitors. AID 686978, 2013. DT40 Tdp1-/- hTDP1 cells, no CPT, ATP luminescence, 48 h. actives 15% (n = 420,000); further: potency means the concentration at half of the fitted maximal effect; nearly all actives have a fitted effect of over 55% in size
#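 DT40 Tdp1-/-;hTDP1 cells, no CPT (DMSO vehicle only), 400 cells/well; compounds pin-transferred; ≥48 hr, 37 °C; CellTiter-Glo 30 min RT dark, luminescence read.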
# ELG1 DNA repair: ELG1-dependent DNA repair inhibition. HEK293T ELG1-luciferase reporter, luminescence, 16 h; DNA damage induced by 5-fluorouridine. Potency, µM (highest dose often 46.1 µM), for the others: at the top dose activity change, negative = inhibition, usual class: inhibitors. actives 2.3% (n = 330,000). AID 504467; further: potency means the concentration at half of the fitted maximal effect; nearly all actives have a fitted effect of over 55% in size
#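 Overnight (16 hr) co-exposure of 2,000 cells/well to 5-fluorouridine and compound at 37 °C preceded detection. Luciferase was quantified via ONE-Glo luminescence; loss of signal denotes inhibition.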
# Numbers without * were called inactive; ? = inconclusive; nt = not tested or not shown; [ ] = dose if it differs, or a comment. Unless noted, the call rests on the fitted dose curve; in most records, active means well fitted curve in the direction sought with a large enough effect; inconclusive means small, poorly fitted or top-dose-only effect, or another doubt; inactive means no such curve, though single readings can be large; an effect the other way counts as inactive or inconclusive. On the % scale 0 is the no-effect control and ±100 the full control effect.
SMILES,TDP1 block,Giardia killer,DT40 TDP1 CPT,IL1B secr inh,TDP1 cell noCPT,ELG1 DNA repair
Cc1ccc(S(=O)(=O)NCCc2csc(-c3ccc(Cl)cc3)n2)cc1,1%,nt,12µM*,nt,12µM*,nt
CCc1nc2c(OCc3ccc(F)cc3)cccn2c1N(C)C(=O)CC(C)C,nt,nt,?,-1,?,nt
Nc1nc(=O)n(C2CCCCO2)cc1Br (stereo unspecified),nt,5,-4%,3,13%,nt
CCCOc1ccc(C(O)(CCN2CCCCC2)c2ccccc2OC)cc1 (stereo unspecified),nt,-1,18µM*,-27,15µM*,-19%
O=C(NCCC1=CCCCC1)C1CCC(CNc2nc(=S)[nH]c3ccccc23)CC1 (stereo unspecified),8%,10,?,-27,16µM*,?
O=C(C[C@@H]1CC[C@H](NC(=O)Nc2ccc(F)cc2)[C@@H](CO)O1)NCc1cccc(F)c1,nt,nt,-25%,17,-26%,nt
Cc1ccc(C)c(OCCC(=O)NCCc2ccc(F)cc2)c1,-3%,-12,?,-7,?,-2%
CCOC(=O)C1CCN(CC(O)COc2ccc(C(C)(C)C)cc2)CC1 (stereo unspecified),-1%,13,?,-7,16µM*,-27%
Cc1cc2c(c(-c3cnccn3)c1)OC(CNC(=O)c1cc(C(C)C)[nH]n1)C2 (stereo unspecified),nt,nt,-24%,nt,-23%,nt
COCCNC(=O)Cn1nc(C)c2c(C)n(-c3ccc(C)cc3)nc2c1=O,8%,nt,-4%,nt,-13%,nt
COc1ccc(O[C@H]2C=C[C@@H](c3ccccc3)O[C@H]2CO/N=C2/c3cc(OC)ccc3O[C@@H](c3cccc(OC)c3)[C@H]2O)cc1,4%[21 µM],nt,nt,nt,nt,nt
Nc1nc(SCC(=O)Nc2ccccc2)nc2nc3c(cc12)CCCC3,4%,4,-22%,-52*,13µM*,?
Cc1ccc(C)c(N2CCN(c3nc4ccccc4n4c(C)nnc34)CC2)c1,0%,nt,0%,nt,-4%,nt
CC1=NOC(=O)/C1=C/c1ccc(O)c(Cl)c1,nt,-11,?,-12,9.2µM*,-10%
CSc1ccccc1NC(=O)C1CCCN(S(C)(=O)=O)C1 (stereo unspecified),nt,1,6%,-5,7%,0%
Cc1ccsc1C(=O)N1CCC1(C)C(=O)NCc1cccnc1 (stereo unspecified),nt,nt,0%,20,1%,nt
CC(C)C(=O)Nc1cc(C(F)(F)F)ccc1-n1ccnc1,3%,5,-10%,13,4%,-6%
O=C(NN=C1CCCC1)c1ccccc1O,-5%,11,-19%,26,-7%,7%
Cc1ccccc1CCN(C(=O)c1csnn1)C(C(=O)NC1CCCC1)c1ccco1 (stereo unspecified),nt,6,23µM*,-11,?,-13%
c1ccc2c(OCCCN3CCCCCC3)cccc2c1,nt,-6,29µM*,?,23µM*,-13%
CCOc1ccccc1NC(=O)CSc1nncc2ccccc12,10%,-12,2%,-84*,-25%,13%
O=C(c1cccs1)N(Cc1cc2ccccc2[nH]c1=O)c1ccccc1,3%,-4,13µM*,-16,10µM*,-3%
CC(C)(C)OC(=O)NCc1nnc(-c2cc3ccccc3[nH]2)o1,0%,nt,nt,nt,nt,nt
Cc1ccc(NC(=S)N(CCCN2CCCC2)Cc2cccn2Cc2ccc(Cl)cc2)cc1C,8%,25,?,-4,21µM*,18%
COc1cccc(CN(C(=O)c2ccc(C(C)(C)C)cc2)C2CCS(=O)(=O)C2)c1 (stereo unspecified),7%,nt,?,nt,-35%,nt
SMILES,TDP1 block,Giardia killer,DT40 TDP1 CPT,IL1B secr inh,TDP1 cell noCPT,ELG1 DNA repair
Cc1ccc(C(=O)c2c(NC(=O)CSc3nnc(N)s3)sc3c2CCCC3)cc1,-1%,-22,?,-72*,?,?
CC12CCC=CC1C(c1ccc3ccccc3c1C=Cc1ccccc1)N(Cc1ccccc1)C2=O (stereo unspecified),11%,2,nt,nt,nt,nt
C=CC[n+]1c(-c2ccc(Cl)cc2Cl)csc1Nc1ccc(NC(C)=O)cc1,10%,-14,?,-80*,21µM*,6%
Cc1ccc(S(=O)(=O)Oc2ccccc2)cc1,nt,9,6%,-3,-2%,nt
CC1(C)Cc2ccccc2C(NNC(=O)c2ccccn2)=N1,9%,8,18µM*,75,21µM*,?
Cn1c(N)c(C(=O)COC(=O)c2ccnc3ccccc23)c(=O)n(C)c1=O,6%,-2,-3%,3,-8%,17%
CCOC(=O)N1CCN(c2cc(N(C)CCO)c([N+](=O)[O-])c3nonc23)CC1,-2%,9,-9%,11,26%,-14%
CC(C)CC(=O)Nc1c2c(nn1-c1cccc(Cl)c1)CS(=O)C2 (stereo unspecified),nt,4,1%,7,19%,0%
Oc1ccc(C[C@H]2CNC(=S)N2CC2CCCN2C[C@H](Cc2ccc(O)cc2)N2C[C@H](Cc3ccccc3)N(CCc3ccccc3)C2=S)cc1 (stereo partly specified),nt,4,?,-22,21µM*,nt
COc1cc(C(=O)Sc2ccc(Cl)cc2)cc(OC)c1OC,-4%,-9,13µM*,?,12µM*,-9%
Cc1ccccc1-n1c([C@@H]2C[C@H]2c2ccccc2)n[nH]c1=S,4%,-7,1%,23,-21%,-9%
C/C=C1\NC(=O)[C@H](C)NC(=O)[C@@H](NC(=O)[C@H](Cc2ccc(O)cc2)NC(=O)[C@@H](NC(=O)/C(C)=C/C)C(C)C)[C@@H](C)OC(=O)[C@H](CCCc2ccc(O)cc2)NC(=O)[C@@H](CCC(=O)OC)NC1=O,nt,nt,2%,23,6%,nt
CS(=O)(=O)N1CCc2cc(-c3csc(NC(=O)Cc4ccccc4)n3)ccc21,0%,9,?,?,?,18µM*
CC1=Nc2cc(C(=O)N3CCCC3)ccc2Sc2c(C)ccc(C)c21,3%,?,?,-7,?,?
Cc1cc(C)c(NC(=O)CSc2nccn2-c2cccc(Cl)c2)c(C)c1,5%,nt,?,nt,?,nt
C/C(=C\C(=O)c1ccc(C)cc1)Nc1cccc(O)c1,0%,4,18µM*,-2,?,?
O=C(Nc1cccc(Cl)c1)c1cc(S(=O)(=O)N2CCCc3ccccc32)ccc1F,5%,nt,10µM*,nt,4.1µM*,nt
COc1cc(C(=O)N/N=C/c2sc(=O)n(-c3ccccc3)c2Cl)cc(OC)c1OC,5%,25,?,-71*,?,-7%
